According to PubChem BioAssay AID1159580 (chemical genetic matrix, 2015):
The campaign covered roughly 5,500 compounds. About 2,000 (36%) were called active. Not shown: some 18% with an inconclusive outcome. Rule as the data show it: active = normalized growth mostly below about 0.91 (no sharp cut-off); inconclusive = no clear call, values can overlap the other calls; inactive = mostly above about 0.92. The list shows a part of the results.

Experiment: chemical genetic growth profiling, strain panel (AID 1159580);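 also: tested at 20 µM; growth read once vehicle control cultures reached saturation at 30 °C; 1 = growth at the plate median or of vehicle wells; lower values mean less growth of the strain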
Settings: S. cerevisiae deletion strains, growth OD

Measured: normalized growth

CC1(C)O[C@@H]2[C@@H](CO[C@@]3(COS(N)(=O)=O)OC(C)(C)O[C@@H]23)O1
inactive: locus YAL021C, strain ccr4, active compounds read low 1.03 | locus YAL026C, strain drs2, active compounds read low 1.03 | locus YAL030W, strain snc1, active compounds read low 1.01 | locus YBL061C, strain skt5, active compounds read low 1.01 | locus YBR009C, strain hhf1, active compounds read low 0.983 | locus YBR023C, strain chs3, active compounds read low 1.02 | locus YBR171W, strain sec66, active compounds read low 1.01 | locus YBR231C, strain swc5, active compounds read low 0.981 | locus YBR279W, strain paf1, active compounds read low 1.02 | locus YCL011C, strain gbp2, active compounds read low 1.01 | locus YCL016C, strain dcc1, active compounds read low 1.04 | locus YCL069W, strain vba3, active compounds read low 1.01 | locus YCR088W, strain abp1, active compounds read low 1.01 | locus YDL005C, strain med2, active compounds read low 1.02 | locus YDL040C, strain nat1, active compounds read low 0.997 | locus YDR001C, strain nth1, active compounds read low 1 | locus YDR069C, strain doa4, active compounds read low 0.994 | locus YDR137W, strain rgp1, active compounds read low 1.08 | locus YDR159W, strain sac3, active compounds read low 0.94 | locus YDR195W, strain ref2 0.987 | locus YDR297W, strain sur2, active compounds read low 0.992 | locus YDR334W, strain swr1, active compounds read low 1.02 | locus YDR335W, strain msn5, active compounds read low 1.02 | locus YDR392W, strain spt3, active compounds read low 1.01 | locus YEL003W, strain gim4, active compounds read low 0.99 | locus YEL037C, strain rad23, active compounds read low 1 | locus YEL061C, strain CIN8 (second series), active compounds read low 1 | locus YER015W, strain faa2, active compounds read low 1.01 | locus YER016W, strain bim1, active compounds read low 1.04 | locus YER111C, strain swi4, active compounds read low 1.02 | locus YER155C, strain BEM2 (second series), active compounds read low 1.02 | locus YFR010W, strain ubp6, active compounds read low 0.983 | locus YGL167C, strain pmr1, active compounds read low 1.01 | locus YGL173C, strain kem1, active compounds read low 0.998 | locus YGL227W, strain vid30, active compounds read low 1.01 | locus YGL240W, strain doc1, active compounds read low 0.991 | locus YGL253W, strain hxk2, active compounds read low 1 | locus YHR013C, strain ard1, active compounds read low 1.07 | locus YHR027C, strain rpn1, active compounds read low 1.01 | locus YHR030C, strain SLT2, active compounds read low 0.98 | locus YHR079C, strain IRE1, active compounds read low 0.965 | locus YHR142W, strain chs7, active compounds read low 1.02 | locus YJL092W, strain hpr5, active compounds read low 1.01 | locus YJL095W, strain BCK1 (second series), active compounds read low 1.01 | locus YJL095W, strain BCK1, active compounds read low 0.974 | locus YJL115W, strain asf1, active compounds read low 1.01 | locus YJL129C, strain trk1, active compounds read low 1.01 | locus YJL154C, strain vps35, active compounds read low 1 | locus YJL164C, strain tpk1, active compounds read low 0.988 | locus YJL166W, strain qcr8, active compounds read low 0.985 | locus YJL187C, strain SWE1, active compounds read low 0.992 | locus YJR066W, strain TOR1, active compounds read low 0.942 | locus YKL160W, strain elf1, active compounds read low 1.05 | locus YKR026C, strain gcn3, active compounds read low 1 | locus YKR091W, strain srl3, active compounds read low 0.999 | locus YLL001W, strain dnm1, active compounds read low 0.987 | locus YLL026W, active compounds read low 1 | locus YLL041C, strain sdh2, active compounds read low 0.991 | locus YLR027C, strain aat2, active compounds read low 1.01 | locus YLR113W, strain HOG1, active compounds read low 0.964 | locus YLR221C, strain rsa3, active compounds read low 0.992 | locus YLR258W, strain gsy2, active compounds read low 1.02 | locus YLR262C, strain YPT6 (second series), active compounds read low 1.01 | locus YLR320W, strain mms22, active compounds read low 0.956 | locus YLR342W, strain FKS1, active compounds read low 1.03 | locus YLR357W, strain rsc2, active compounds read low 1 | locus YLR370C, strain arc18, active compounds read low 1.01 | locus YLR384C, strain iki3, active compounds read low 1.03 | locus YML120C, strain ndi1, active compounds read low 0.999 | locus YMR058W, strain fet3, active compounds read low 1.01 | locus YMR125W, strain sto1, active compounds read low 1 | locus YMR129W, active compounds read low 1 | locus YMR205C, strain PFK2, active compounds read low 0.981 | locus YMR231W, strain pep5, active compounds read low 1 | locus YNL071W, strain lat1, active compounds read low 1.01 | locus YNL183C, strain NPR1, active compounds read low 0.902 | locus YNL209W, strain ssb2, active compounds read low 1.01 | locus YNL248C, strain rpa49, active compounds read low 1.03 | locus YNL322C, strain KRE1 (second series), active compounds read low 1.01 | locus YNR049C, strain mso1, active compounds read low 0.99 | locus YOR001W, strain rrp6, active compounds read low 0.965 | locus YOR070C, strain gyp1, active compounds read low 1.01 | locus YOR080W, strain dia2, active compounds read low 1.02 | locus YOR083W, strain WHI5, active compounds read low 0.996 | locus YOR106W, strain vam3, active compounds read low 1.04 | locus YOR231W, strain MKK1, active compounds read low 0.977 | locus YOR265W, strain rbl2, active compounds read low 1 | locus YOR270C, strain vph1, active compounds read low 1.06 | locus YOR290C, strain snf2, active compounds read low 1.06 | locus YPL051W, strain arl3, active compounds read low 1.07 | locus YPL078C, strain atp4, active compounds read low 1.04 | locus YPL106C, strain sse1, active compounds read low 1.07 | locus YPL240C, strain hsp82, active compounds read low 1.01 | locus YPL256C, strain CLN2, active compounds read low 0.95
